Potency data for nine molecules are collected here from PubChem BioAssay (Tox21).

Several values for one entry are separate records, joined by “and”; a condition that tells them apart may be missing. Identical values can stand only once. Results filed as inconclusive are left out. A structure can be active in one record and inactive in another. Activity calls are given as the source filed them. Unless noted, the call rests on the fitted dose curve.

Assay [1] in a line: Nuclear factor erythroid 2-related factor 2/antioxidant responsive element (Nrf2/ARE) small molecule agonists: qHTS cell viability counter screen in human keratinocytes (AID 1919968; active means well fitted curve in the direction sought with a large enough effect in the repeat runs; an effect the other way counts as inactive or inconclusive; further: nearly all actives have a fitted effect of over 55% in size; further: potency means the concentration at half of the fitted maximal effect). In outline: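 In human HaCaT keratinocytes stably expressing an ARE-driven luciferase, compound exposure lasted 23 h at 37 C under 5% CO2. Viable cells are quantified with a protease-based fluorogenic reagent (CellTiter-Fluor) read 1 h after addition.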
(qHTS replaces the single test concentration by a dilution series.)

A short description of assay [2]: Nuclear factor erythroid 2-related factor 2/antioxidant responsive element (Nrf2/ARE) small molecule agonists: luciferase reporter gene qHTS assay in human keratinocytes (AID 1919969). Further: nearly all actives have a fitted effect of over 35% in size. Further: potency means the concentration at half of the fitted maximal effect. A general note: In a reporter assay the amount or activity of a reporter protein is the signal.
For assay [3], the target named is Gonadotropin-releasing hormone receptor (Homo sapiens) (UniProt P30968). The assay is described as follows: Human gonadotropin-releasing hormone receptor (GnRHR) small molecule agonists, calcium flux assay in GnRHR-HEK293 cells (AID 1920063). Further: nearly all actives have a fitted effect of over 35% in size. Further: potency means the concentration at half of the fitted maximal effect. The essentials: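 Intracellular calcium rise is the read-out: engineered human GnRHR HEK293 cells, dye-loaded, are exposed to DMSO-dissolved compounds and fluorescence at Ex/Em 480/540 is tracked for 3 min.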
(Calcium flux is commonly read through the fluorescence of an indicator in the cells.)

For assay [4], the target named is KiSS-1 receptor (Homo sapiens) (UniProt Q969F8). Briefly: Human kisspeptin (KISS1R) small molecule agonists, calcium flux assay in KISS1R-HEK293 cells (AID 1920064; active means well fitted curve in the direction sought with a large enough effect in the repeat runs; an effect the other way counts as inactive or inconclusive). In outline:
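Concentration-response testing used 15 concentrations in triplicate on human KISS1R-expressing HEK293 cells. Calcium-dependent fluorescence (Ex/Em 480/540) was followed kinetically for 3 min after compound transfer.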

Assay [5] in a line: G protein-coupled receptor (GPCR) small molecule agonists, calcium flux assay: HEK293 wild type cell line counter screen (AID 1920065). In outline:
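Fluorescence intensity signals activation. After overnight (18 h) culture and a 1 h calcium dye load at 37 C, compounds are added by pin tool and the plate read at 480/540 nm for 3 min in 1 s steps.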

Assay [6] is described as follows: p53 small molecule agonists, cell-based qHTS assay: qHTS cell viability counter screen (AID 1963581). Further: nearly all actives have a fitted effect of over 45% in size. In outline: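 Luminescence from CellTiter-Glo, reflecting ATP content, serves as the cytotoxicity measure; it is taken after the 2 h reporter substrate step in HCT-116 p53RE-bla cells dosed for 16 h at 37 C.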
Assay [7] has as its target 5-hydroxytryptamine receptor 2A (Homo sapiens) (UniProt P28223). Briefly: 5-hydroxytryptamine receptor 2A (HTR2A) small molecule antagonists, cell-based qHTS assay (AID 1963586). Further: nearly all actives have a fitted effect of over 45% in size. In outline: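 CHO cells stably expressing human HTR2A were plated for 18 h at 37 C, then loaded with calcium dye for 1 h. Compounds were preincubated 5 min at room temperature before DOI (4 nM solution) was added. Kinetic fluorescence was read for 3 min.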

The target is the same in assay [8]. Briefly: 5-hydroxytryptamine receptor 2A (HTR2A) small molecule agonists, cell-based qHTS assay (AID 1963587). Further: nearly all actives have a fitted effect of over 30% in size. In outline:
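Kinetic calcium-flux fluorescence (2 min, 1 sec intervals) after compound addition in agonist mode. HTR2A-CHO cells were cultured 18 h, then dye-loaded 1 h at 37 C.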

Assay [9] addresses Muscarinic acetylcholine receptor M1 (Homo sapiens) (UniProt P11229). The assay is described as follows: Cholinergic receptor muscarinic 1 (CHRM1) small molecule antagonists, cell-based qHTS assay (AID 1963588). Further: nearly all actives have a fitted effect of over 40% in size. Further: potency means the concentration at half of the fitted maximal effect. In outline:
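Compounds were tested at 15 concentrations in three independent runs. Dye-loaded CHRM1-CHO cells were exposed 5 min at room temperature before stimulation by acetylcholine added at 50nM. Intracellular calcium was read kinetically on FDSS for 3 min.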

Assay [10] shares this target. Briefly: Cholinergic receptor muscarinic 1 (CHRM1) small molecule agonists, cell-based qHTS assay (AID 1963589). Further: nearly all actives have a fitted effect of over 35% in size. In outline:
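Fluorescent calcium dye reports M1 activation in stably transfected CHO cells. Compounds, 15 concentrations, added after 1 h dye loading at 37 C; kinetic reading at 1 sec intervals.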

Assay [11] can be described thus: cAMP Responsive Elements (CRE) small molecule antagonists, cell-based qHTS assay (AID 1963591; active means well fitted inhibition curve with a large enough effect in the signal ratio in the repeat runs, not every such curve was filed as active; the % refers to the signal ratio). In outline: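 Stimulation used NKH477 at a final 0.25 uM for 3 h in compound-treated CRE-bla HEK293T cells, seeded 18 h beforehand. Reporter activity was measured with LiveBLAzer B/G FRET substrate after 2 h at room temperature.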
Assay [12] addresses Beta-2 adrenergic receptor (Homo sapiens) (UniProt P07550). The assay is described as follows: Adrenergic beta2 receptor (ADRB2) small molecule antagonists, cell-based qHTS assay (AID 1963592). Further: series mostly up to about 92 µM; nearly all actives have a fitted effect of over 50% in size. In outline:
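Assay format: CHO-ADRB2 cells, 18-20hr seeding at 37C/5% CO2, then compound plus 1nM isoproterenol agonist mix for 0.5hr RT. Homogeneous time-resolved fluorescence cAMP detection after 1hr, expressed as 665/615 nm ratio.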

The target in assay [13] is D(2) dopamine receptor (Homo sapiens) (UniProt P14416). The assay is described as follows: Dopamine D2 receptor (DRD2) small molecule agonists, cell-based qHTS assay (AID 1963594). Further: nearly all actives have a fitted effect of over 35% in size. Further: potency means the concentration at half of the fitted maximal effect. In outline: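 cAMP accumulation in DRD2-HEK293 cells measured by HTRF after 1 h detection; compounds added 10 min before NKH477 (200nM […]) forskolin-analogue stimulation, 30 min at room temperature, with Ro20-1724 present at 0.1 mM final.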

Assay [14] shares this target. Briefly: Dopamine D2 receptor (DRD2) small molecule antagonists, cell-based qHTS assay (AID 1963595; active means well fitted inhibition curve with a large enough effect in the signal ratio in the repeat runs, with a control signal flat; the % refers to the signal ratio; further: potency means the concentration at half of the fitted maximal effect). In outline: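 Cells were plated and grown for 24 h at 37 °C. Ro20-1724 (0.1 mM final) went in first, then compound for 10 min. NKH477 (200 nM) with quinpirole (12 nM) followed for 30 min at RT, then HTRF detection reagents for 1 h.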
Assay [15] concerns the target Beta-2 adrenergic receptor (Homo sapiens) (UniProt P07550). Briefly: Adrenergic beta2 receptor (ADRB2) small molecule agonists, cell-based qHTS assay (AID 1963593).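 Further: CHO cells stably overexpressing human ADRB2.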 In outline: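 CHO cells stably over-expressing ADRB2 were plated overnight at 37C, then dosed with compounds plus a stimulation mix containing 100uM IBMX and 25uM Ro-20-1724 for 0.5hr at room temperature. cAMP was measured by HTRF competition, 1hr.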

Assay [16] is described as follows: p53 small molecule agonists, cell-based qHTS assay with human liver microsomes: qHTS cell viability counter screen (AID 1963579). Further: nearly all actives have a fitted effect of over 45% in size. Further: potency means the concentration at half of the fitted maximal effect. In outline: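 p53RE-bla cells (4,000/well) were pre-incubated 5 h at 37 C, then given compounds in DMSO plus human liver microsomes (0.5 mg/mL final) and NADPH (0.5 mg/mL final) for 16 h at 37 C. Viability was read by CellTiter-Glo luminescence.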

Assay [17] can be described thus: p53 small molecule agonists, cell-based qHTS assay with rat liver microsomes: qHTS cell viability counter screen (AID 1963580). Further: nearly all actives have a fitted effect of over 45% in size. In outline:
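Cytotoxicity counter screen: intracellular ATP read by CellTiter-Glo luminescence in the p53 reporter wells. HCT-116 p53RE-bla cells were treated for 16 h at 37 C alongside rat liver microsomes and NADPH, each 0.5 mg/mL final.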

Assay [18] can be described thus: cAMP Responsive Elements (CRE) small molecule agonists, cell-based qHTS assay (AID 1963590). In outline:
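Compound exposure lasted 3 h at 37 C/5% CO2 in CRE-bla HEK 293T cells grown in assay medium with 10% dialyzed FBS and 25 mM HEPES. Reporter signal came from LiveBLAzer B/G FRET substrate, 2 h, room temperature.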

Assay [19] can be described thus: p53 small molecule agonists, cell-based qHTS assay (AID 1963582; active means well fitted activation curve with a large enough effect in the signal ratio in the repeat runs, not every such curve was filed as active; the % refers to the signal ratio). The essentials:
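After plating, p53RE-bla cells sat 5 h in the incubator; compounds or DMSO vehicle were pinned in; a 16 h incubation at 37 C followed; FRET substrate was added and, 2 h later at RT, fluorescence was measured.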

Sequence of 5-hydroxytryptamine receptor 2A (Homo sapiens) (P28223 whole entry, looked up): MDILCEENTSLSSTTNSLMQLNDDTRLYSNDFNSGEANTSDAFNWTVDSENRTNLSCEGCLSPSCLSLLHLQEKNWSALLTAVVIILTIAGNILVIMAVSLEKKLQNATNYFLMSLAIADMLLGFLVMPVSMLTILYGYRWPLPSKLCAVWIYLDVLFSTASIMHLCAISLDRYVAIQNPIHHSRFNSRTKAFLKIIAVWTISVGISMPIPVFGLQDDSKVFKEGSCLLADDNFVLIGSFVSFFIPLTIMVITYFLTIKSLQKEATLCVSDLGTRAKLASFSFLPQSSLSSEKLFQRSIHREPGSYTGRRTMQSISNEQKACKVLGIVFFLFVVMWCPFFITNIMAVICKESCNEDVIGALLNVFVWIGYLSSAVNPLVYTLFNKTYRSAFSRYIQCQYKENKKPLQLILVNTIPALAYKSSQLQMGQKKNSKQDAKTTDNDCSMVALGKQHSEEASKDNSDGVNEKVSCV
Sequence of Beta-2 adrenergic receptor (Homo sapiens) (P07550 whole entry, looked up): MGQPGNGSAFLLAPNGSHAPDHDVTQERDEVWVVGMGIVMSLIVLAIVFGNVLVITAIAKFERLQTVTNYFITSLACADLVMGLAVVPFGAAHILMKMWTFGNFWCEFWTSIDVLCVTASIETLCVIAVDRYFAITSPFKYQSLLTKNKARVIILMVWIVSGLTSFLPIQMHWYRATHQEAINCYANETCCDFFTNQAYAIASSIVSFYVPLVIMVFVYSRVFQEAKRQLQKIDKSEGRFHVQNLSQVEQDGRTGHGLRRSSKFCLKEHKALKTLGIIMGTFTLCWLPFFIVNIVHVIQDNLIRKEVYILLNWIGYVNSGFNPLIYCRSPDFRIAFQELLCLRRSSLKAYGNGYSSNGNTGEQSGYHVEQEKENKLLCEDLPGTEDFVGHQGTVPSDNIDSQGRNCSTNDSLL
Sequence of Muscarinic acetylcholine receptor M1 (Homo sapiens) (P11229 whole entry, looked up): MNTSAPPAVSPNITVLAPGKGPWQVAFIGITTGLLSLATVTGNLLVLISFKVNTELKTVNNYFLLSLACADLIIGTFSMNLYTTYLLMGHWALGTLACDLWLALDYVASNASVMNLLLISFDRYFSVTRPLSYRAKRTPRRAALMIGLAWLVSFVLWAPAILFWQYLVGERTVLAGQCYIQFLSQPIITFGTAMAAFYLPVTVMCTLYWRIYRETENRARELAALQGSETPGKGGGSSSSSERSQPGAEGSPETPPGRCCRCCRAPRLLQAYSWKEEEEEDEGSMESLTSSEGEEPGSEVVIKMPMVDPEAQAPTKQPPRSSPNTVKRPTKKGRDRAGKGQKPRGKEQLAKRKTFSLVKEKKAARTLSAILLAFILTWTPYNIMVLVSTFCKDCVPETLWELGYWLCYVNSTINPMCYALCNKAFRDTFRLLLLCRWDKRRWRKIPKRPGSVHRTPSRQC
Sequence of Gonadotropin-releasing hormone receptor (Homo sapiens) (P30968 whole entry, looked up): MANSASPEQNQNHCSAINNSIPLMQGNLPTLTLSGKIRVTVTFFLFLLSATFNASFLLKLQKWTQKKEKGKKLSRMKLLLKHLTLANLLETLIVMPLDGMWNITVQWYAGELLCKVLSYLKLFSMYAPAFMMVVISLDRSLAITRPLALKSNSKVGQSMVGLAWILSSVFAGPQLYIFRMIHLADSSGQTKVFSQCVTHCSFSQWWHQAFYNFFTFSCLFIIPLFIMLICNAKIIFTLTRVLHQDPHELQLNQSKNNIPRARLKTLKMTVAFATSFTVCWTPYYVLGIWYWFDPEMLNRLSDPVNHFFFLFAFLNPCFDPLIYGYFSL
Sequence of KiSS-1 receptor (Homo sapiens) (Q969F8 whole entry, looked up): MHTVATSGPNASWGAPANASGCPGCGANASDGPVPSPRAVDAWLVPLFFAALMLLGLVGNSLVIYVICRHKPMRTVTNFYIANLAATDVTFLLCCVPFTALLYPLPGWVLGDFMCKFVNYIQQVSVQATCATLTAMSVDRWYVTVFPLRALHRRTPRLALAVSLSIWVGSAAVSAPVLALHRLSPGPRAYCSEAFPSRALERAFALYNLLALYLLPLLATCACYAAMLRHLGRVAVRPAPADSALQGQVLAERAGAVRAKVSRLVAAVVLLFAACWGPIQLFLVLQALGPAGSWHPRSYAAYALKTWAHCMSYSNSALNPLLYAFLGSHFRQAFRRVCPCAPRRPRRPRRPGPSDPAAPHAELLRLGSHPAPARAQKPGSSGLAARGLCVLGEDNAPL
Sequence of D(2) dopamine receptor (Homo sapiens) (P14416 whole entry, looked up): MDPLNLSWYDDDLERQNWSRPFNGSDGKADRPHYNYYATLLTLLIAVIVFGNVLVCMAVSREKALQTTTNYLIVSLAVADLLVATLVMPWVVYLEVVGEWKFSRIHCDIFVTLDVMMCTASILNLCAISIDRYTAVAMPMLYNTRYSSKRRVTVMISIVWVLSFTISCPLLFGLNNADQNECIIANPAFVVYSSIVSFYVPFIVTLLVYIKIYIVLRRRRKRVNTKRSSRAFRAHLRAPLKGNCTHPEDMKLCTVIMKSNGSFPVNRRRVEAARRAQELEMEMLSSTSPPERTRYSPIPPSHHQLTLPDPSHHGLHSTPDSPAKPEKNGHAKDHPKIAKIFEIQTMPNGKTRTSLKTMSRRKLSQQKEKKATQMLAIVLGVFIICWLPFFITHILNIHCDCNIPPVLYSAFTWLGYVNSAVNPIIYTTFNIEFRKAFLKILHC

Turning to `COC(=O)C1=C(C)NC(C)=C(C(=O)OCCN(C)Cc2ccccc2)C1c1cccc([N+](=O)[O-])c1` (stereo not drawn), the Potency was 30.5 µM (active) in [1]; 1.32 µM (active) and inactive in [9]. Moreover, the Potency result in [2], in assay [3], in assay [4], in assay [5], in assay [6] and in assay [7] was “inactive” throughout. Besides, the Potency result in assay [8], in [10], in assay [11], in assay [12], in assay [13] and in assay [14] was “inactive” in each case.
Turning to `CC(C(=O)O)c1cccc(C(=O)c2ccccc2)c1` (stereo not drawn), the Potency result in assay [1], in [2], in [3], in assay [4], in [5] and in assay [12] was “inactive” each time. Further, the Potency result in [15], in [13] and in assay [14] was “inactive” in each case.
With `CC(C)(Oc1ccc(CCNC(=O)c2ccc(Cl)cc2)cc1)C(=O)O`, the Potency result in assay [1], in [2], in assay [3], in [4], in [5] and in assay [16] was “inactive” each time. Besides, the Potency result in assay [17], in assay [6], in [18], in [12] and in [15] was “inactive” each time.
As for `COC(=O)Nc1nc2ccc(S(=O)c3ccccc3)cc2[nH]1` (stereo not drawn), the Potency result in [1], in assay [3], in assay [4], in assay [5], in assay [16] and in assay [17] was “inactive” in each case. For the same molecule, the Potency result in assay [18], in assay [11], in assay [12], in [15], in assay [13] and in [14] was “inactive” throughout. Besides, the Potency entry in assay [2] is “inactive and 13.3 µM (active)”.
Regarding `OCc1ccccc1`, the Potency result in [1], in assay [3], in assay [4], in assay [5], in [16] and in assay [17] was “inactive” each time. Further, the Potency entry in assay [18], in assay [12], in assay [15], in assay [13] and in assay [14] was “inactive” in each case. In addition, the Potency result in [2] was “inactive and 9.69 µM (active)”.
Regarding `CC(=O)OC/C=C(\C)CC/C=C(\C)CCC=C(C)C`, the Potency entry in [1], in assay [2], in [3], in assay [4], in [5] and in assay [17] was “inactive” each time. Further, the Potency entry in assay [6], in [7], in assay [8], in [9], in assay [18] and in [11] was “inactive” in each case. Besides, the Potency result in assay [12], in assay [15], in assay [13] and in assay [14] was “inactive” each time.
With `Cc1cc(OCCOCC[N+](C)(C)Cc2ccccc2)ccc1C(C)(C)CC(C)(C)C`, the Potency was 21.6 µM (active) and 7.5 µM (active) in assay [1]; 38.7 µM (active) in assay [3]; 36.1 µM (active) and inactive in [16]; 2.96 µM (active) and 2.59 µM (active) in assay [9]; 38.3 µM (active) in assay [14]. In addition, the Potency entry in assay [2], in assay [4], in [5], in [17], in assay [10] and in assay [12] was “inactive” throughout. For the same molecule, the Potency result in assay [15] and in [13] was “inactive” in each case.
In the case of `CN/C(=C\[N+](=O)[O-])NCCSCc1ccc(CN(C)C)o1`, the Potency entry in assay [1], in assay [2], in assay [3], in assay [4], in [5] and in assay [6] was “inactive” in each case. Also, the Potency entry in assay [19], in assay [18], in assay [11], in assay [12], in [15] and in [14] was “inactive” in each case. The Potency result in assay [13] was “inactive and 17.4 µM (active)”.
For the molecule `CN(Cc1cnc2nc(N)nc(N)c2n1)c1ccc(C(=O)N[C@@H](CCC(=O)O)C(=O)O)cc1`, the Potency entry in assay [1], in [2], in [3], in [4], in [5] and in assay [16] was “inactive” in each case. Besides, the Potency entry in [17], in [18], in [11], in assay [12], in assay [15] and in assay [14] was “inactive” in each case.
